USP17 block: inhibitors of human USP17 deubiquitinase; inhibition, % at 50 µM; A8MUK1; 47,000 tested, 6.5% active; AID 1645855; purified USP17, Ub-rhodamine cleavage fluorescence, 3 h
USP28 inh: human USP28 deubiquitinase inhibition | Q96RU2 | purified USP28, Ub-rhodamine cleavage fluorescence, 30 min | AID 1645857 | 47,000 tested, 3% active | inhibition, % at 25 µM
Target sequence (Q96RU2 whole entry, looked up): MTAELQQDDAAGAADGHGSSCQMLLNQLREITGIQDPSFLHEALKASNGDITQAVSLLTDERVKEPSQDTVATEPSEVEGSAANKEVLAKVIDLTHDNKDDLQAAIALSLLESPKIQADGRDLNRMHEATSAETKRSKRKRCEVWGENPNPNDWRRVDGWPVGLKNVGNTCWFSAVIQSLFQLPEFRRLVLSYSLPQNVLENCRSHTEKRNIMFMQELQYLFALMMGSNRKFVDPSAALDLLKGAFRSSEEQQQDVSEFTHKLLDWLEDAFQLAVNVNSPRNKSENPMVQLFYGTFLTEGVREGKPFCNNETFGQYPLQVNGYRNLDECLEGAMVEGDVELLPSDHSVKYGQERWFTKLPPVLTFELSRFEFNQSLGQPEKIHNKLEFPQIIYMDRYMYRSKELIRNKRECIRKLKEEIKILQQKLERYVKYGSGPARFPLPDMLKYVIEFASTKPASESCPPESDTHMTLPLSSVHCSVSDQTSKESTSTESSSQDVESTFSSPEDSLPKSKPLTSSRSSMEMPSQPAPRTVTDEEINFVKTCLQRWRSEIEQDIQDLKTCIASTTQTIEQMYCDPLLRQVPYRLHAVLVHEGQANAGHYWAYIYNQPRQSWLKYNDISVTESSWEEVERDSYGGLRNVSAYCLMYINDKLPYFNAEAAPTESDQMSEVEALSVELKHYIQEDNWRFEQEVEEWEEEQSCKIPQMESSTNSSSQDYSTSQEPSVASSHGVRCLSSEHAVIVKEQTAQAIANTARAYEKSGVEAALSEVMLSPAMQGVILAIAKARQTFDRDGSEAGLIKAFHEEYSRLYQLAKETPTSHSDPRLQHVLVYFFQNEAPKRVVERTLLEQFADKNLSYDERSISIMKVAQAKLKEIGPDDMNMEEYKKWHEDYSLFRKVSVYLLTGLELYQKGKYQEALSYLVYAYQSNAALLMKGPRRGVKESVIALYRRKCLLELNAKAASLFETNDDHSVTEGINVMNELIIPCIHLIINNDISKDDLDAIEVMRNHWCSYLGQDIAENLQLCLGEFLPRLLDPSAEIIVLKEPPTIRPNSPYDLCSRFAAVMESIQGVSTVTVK
USP30 block: blocks human USP30 ubiquitin-rhodamine cleavage. Q70CQ3. purified USP30, Ub-rhodamine cleavage fluorescence. inhibition, % at 25 µM. 47,000 tested, 5.3% active
Numbers stand for hits. Sampled rows, rich in hits. Any-hit rate of the full collection: about 11%. Cut-off read from the data, not from the text of the source: active = inhibition above about 30%; inactive = the rest.

CCc1nc(-c2cc(C(=O)NCc3ccccn3)c3ccccn23)cs1 was read as USP17 block inactive, USP28 inh inactive and USP30 block inactive.
For Cc1nc2cc(-c3noc(/C=C/c4ccccc4)n3)ccc2n(C)c1=O the results were USP17 block inactive, USP28 inh inactive and USP30 block inactive.
Screening O=C(c1cc(-c2ccc(Cl)cc2)n[nH]1)N1CCN(c2ncccn2)CC1 returned USP17 block inactive, USP28 inh inactive and USP30 block inactive.
`CNc1nc2c(c(=O)n1Cc1ccccc1)CN(C(=O)c1ccc(OC)cc1)CC2` gave USP17 block inactive, USP28 inh inactive and USP30 block inactive.
Screening Cc1ccc(-c2noc(-c3cn(Cc4ccc(N)cc4)cn3)n2)cc1 returned USP17 block inactive, USP28 inh inactive and USP30 block inactive.
O=c1[nH]c(=O)c2c(-c3ccc(-c4ccccc4)cc3)ccnc2[nH]1 was read as USP17 block inactive, USP28 inh inactive and USP30 block 45.0.
COc1ccc(CC(=O)Nc2cc(N3CCCS3(=O)=O)ccc2C)cc1 was read as USP17 block inactive, USP28 inh inactive and USP30 block inactive.
`COc1ccccc1/C=C(\C(=O)N1CCN(Cc2ccccc2)CC1)c1ccccc1` gave USP17 block inactive, USP28 inh inactive and USP30 block 40.
Screening CCN1C[C@H]2CCN(C(=O)c3cnc(C)cn3)CC[C@H]2S1(=O)=O returned USP17 block inactive.
O=C(/C=C/c1cccc([N+](=O)[O-])c1)Nc1nc2n(n1)C(c1ccccc1)CC(=O)N2 (stereo unspecified) was read as USP17 block inactive, USP28 inh inactive and USP30 block 37.6.
For COc1ccccc1N1CCN(C(C)C(=O)NC2CCCC2)CC1 (stereo unspecified) the results were USP17 block inactive, USP28 inh inactive and USP30 block inactive.
O=C(NCc1ccccc1CN1CCCC1)c1cccc2cccnc12 was read as USP17 block inactive, USP28 inh 37 and USP30 block inactive.
Screening CC(CCc1ccccc1)NC(=O)CSc1ncnc2nc[nH]c12 (stereo unspecified) returned USP17 block inactive.
For Cc1cc2nc(N3CCN(S(=O)(=O)c4ccc(C)c(C)c4)CC3)c3ccccc3n2n1 the results were USP17 block inactive, USP28 inh inactive and USP30 block inactive.
For Cc1cc(NC(=O)CN2CCCC2c2noc(C)n2)n(C)n1 (stereo unspecified) the results were USP17 block inactive, USP28 inh inactive and USP30 block inactive.
For CC(=O)Nc1cccc(-c2cnc3sc(NCC4CCOCC4)nn23)c1 the results were USP17 block inactive, USP28 inh inactive and USP30 block inactive.
`NC(=O)C1CCCN(C(=O)c2ccc3c(c2)OCC(=O)N3CC(=O)c2ccc(Cl)cc2)C1` (stereo unspecified) gave USP17 block inactive, USP28 inh inactive and USP30 block inactive.
For Cc1cccc(NC(=O)c2c(-c3c(F)cccc3Cl)noc2C)n1 the results were USP17 block inactive.
`O=C(CN1C(=O)CSc2cccn2-c2ccccc21)NCc1ccc(Cl)cc1` gave USP17 block 40, USP28 inh inactive and USP30 block inactive.
Cc1ccc(NC(=O)CCc2ccc3nc[nH]c3c2)c(C)c1 was read as USP17 block inactive, USP28 inh inactive and USP30 block inactive.
`COc1cc(O)c2c(O)c3c(cc2c1)CC(C)OC3=O` (stereo unspecified) gave USP17 block 75, USP28 inh 64 and USP30 block inactive.
For CC(C)(C)OC(=O)N[C@@H](Cc1ccccc1)C(=O)NCC1CCC(C(=O)NCCc2c[nH]c3ccccc23)CC1 (stereo partly specified) the results were USP17 block 44, USP28 inh inactive and USP30 block inactive.
c1ccc(CSc2ccc3nnc(-c4cccnc4)n3n2)nc1 was read as USP17 block inactive, USP28 inh inactive and USP30 block inactive.
CC(=O)Nc1ccc(C(=O)OC(C)C(=O)Nc2ccc(C(N)=O)cc2)cc1 (stereo unspecified) was read as USP17 block inactive, USP28 inh inactive and USP30 block inactive.
`O=C(COc1ccc2c(-c3ccccc3)cc(=O)oc2c1)Nc1cccnc1` gave USP17 block inactive, USP28 inh inactive and USP30 block 68.
For Cc1ccccc1CNC(=O)c1cc2occc2c(Nc2ccc(F)cc2)n1 the results were USP17 block inactive, USP28 inh inactive and USP30 block inactive.
`O=C(CSc1ccc2nnc(-c3ccncc3)n2n1)Nc1cccc(C(F)(F)F)c1` gave USP17 block 47, USP28 inh inactive and USP30 block inactive.
`CCOC(=O)c1ccc(N(C(=O)c2ccco2)C(C(=O)NC2CCCC2)c2cccc(OC)c2OC)cc1` (stereo unspecified) gave USP17 block inactive, USP28 inh inactive and USP30 block inactive.
CCOC(=O)c1ccc(NC(=O)CSc2nnc(CNC(=O)c3cccs3)o2)cc1 was read as USP17 block 50, USP28 inh inactive and USP30 block inactive.

Screening data deposited in PubChem BioAssay by Buhrlage Lab, Dana-Farber Cancer Institute and Novartis Institutes for BioMedical Research (Cambridge, Mass).
